Measured values published in PubChem BioAssay AID1159580 (chemical genetic matrix, 2015).
Where “and” joins values, the source holds several entries; their conditions need not be identical. Equal values may be shown once. In all, about 5,500 compounds went through this assay and about 2,000 (36%) were called active. Inconclusive results (about 18%) are left out. Cut-off read from the data, not from the text of the source: active = normalized growth mostly below about 0.91 (no sharp cut-off); inconclusive = no clear call, values can overlap the other calls; inactive = mostly above about 0.92. The list shows a part of the results.

Assay: chemical genetic growth profiling, strain panel (AID 1159580);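 note: tested at 20 µM; growth read once vehicle control cultures reached saturation at 30 °C; 1 = growth at the plate median or of vehicle wells; lower values mean less growth of the strain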
Conditions: S. cerevisiae deletion strains, growth OD

Measured: normalized growth

O=c1[nH]oc2c1CCNC2
inactive: locus YAL013W, strain DEP1, hits give low values 1 and 1.01 | locus YAL021C, strain ccr4, hits give low values 1.01 | locus YAL026C, strain drs2, hits give low values 1.01 | locus YAL030W, strain snc1, hits give low values 0.998 | locus YAL040C, strain CLN3, hits give low values 0.99 | locus YBL061C, strain skt5, hits give low values 1 | locus YBR009C, strain hhf1, hits give low values 0.987 | locus YBR021W, strain FUR4, hits give low values 1.01 | locus YBR023C, strain chs3, hits give low values 0.998 | locus YBR171W, strain sec66, hits give low values 0.985 | locus YBR229C, strain ROT2, hits give low values 1 | locus YBR231C, strain swc5, hits give low values 0.976 | locus YBR279W, strain paf1, hits give low values 1.01 | locus YCL011C, strain gbp2, hits give low values 1.01 | locus YCL016C, strain dcc1, hits give low values 1 | locus YCL029C, strain bik1, hits give low values 0.97 | locus YCL061C, strain MRC1 (second series), hits give low values 1 | locus YCL069W, strain vba3, hits give low values 1 | locus YCR088W, strain abp1, hits give low values 0.999 | locus YDL005C, strain med2, hits give low values 1 | locus YDL035C, strain GPR1, hits give low values 0.999 | locus YDL040C, strain nat1, hits give low values 0.992 | locus YDL074C, strain BRE1, hits give low values 1.04 | locus YDL101C, strain DUN1, hits give low values 1.01 | locus YDL134C, strain PPH21, hits give low values 1.01 | locus YDL185W, strain tfp1, hits give low values 0.964 | locus YDL192W, strain arf1, hits give low values 0.976 | locus YDR001C, strain nth1, hits give low values 0.996 | locus YDR069C, strain doa4, hits give low values 0.993 | locus YDR101C, strain arx1, hits give low values 0.997 | locus YDR137W, strain rgp1, hits give low values 1.02 | locus YDR150W, strain NUM1, hits give low values 0.996 and 0.999 | locus YDR159W, strain sac3, hits give low values 0.973 | locus YDR162C, strain NBP2, hits give low values 1.02 | locus YDR195W, strain ref2 0.947 | locus YDR297W, strain sur2, hits give low values 1.01 | locus YDR318W, strain mcm21, hits give low values 0.966 | locus YDR334W, strain swr1, hits give low values 1 | locus YDR335W, strain msn5, hits give low values 1 | locus YDR363W, strain ESC2, hits give low values 1.01 | locus YDR388W, hits give low values 0.986 | locus YDR392W, strain spt3, hits give low values 1.01 | locus YDR502C, strain sam2, hits give low values 1 | locus YEL003W, strain gim4, hits give low values 0.998 | locus YEL037C, strain rad23, hits give low values 0.999 | locus YEL061C, strain CIN8 (second series), hits give low values 0.998 | locus YEL061C, strain CIN8, hits give low values 0.999 | locus YER002W, strain NOP16, hits give low values 1 | locus YER015W, strain faa2, hits give low values 1.01 | locus YER016W, strain bim1, hits give low values 1 | locus YER110C, hits give low values 0.967 | locus YER111C, strain swi4, hits give low values 0.994 | locus YER155C, strain BEM2 (second series), hits give low values 0.978 | locus YER155C, strain BEM2, hits give low values 0.998 | locus YER167W, strain BCK2, hits give low values 0.973 | locus YFR010W, strain ubp6, hits give low values 1.01 | locus YGL078C, strain dbp3, hits give low values 0.994 | locus YGL086W, strain mad1, hits give low values 0.963 | locus YGL167C, strain pmr1, hits give low values 0.999 | locus YGL173C, strain kem1, hits give low values 1.01 | locus YGL227W, strain vid30, hits give low values 0.994 | locus YGL240W, strain doc1, hits give low values 0.988 | locus YGL248W, strain PDE1, hits give low values 1 | locus YGL253W, strain hxk2, hits give low values 1.02 | locus YGR078C, strain PAC10, hits give low values 1.03 and 0.994 | locus YGR135W, strain pre9, hits give low values 1.01 | locus YGR229C, strain SMI1, hits give low values 1.03 | locus YGR252W, strain gcn5, hits give low values 0.97 | locus YHR013C, strain ard1, hits give low values 0.998 | locus YHR027C, strain rpn1, hits give low values 1.01 | locus YHR030C, strain SLT2, hits give low values 0.992 and 1.01 | locus YHR079C, strain IRE1 (second series), hits give low values 1 | locus YHR079C, strain IRE1, hits give low values 1.03 | locus YHR094C, strain hxt1, hits give low values 0.973 | locus YHR129C, strain ARP1, hits give low values 1 | locus YHR142W, strain chs7, hits give low values 1.03 | locus YHR200W, strain rpn10, hits give low values 0.975 | locus YIL066C, strain RNR3, hits give low values 1.01 | locus YIL073C, strain SPO22, hits give low values 0.902 | locus YIL125W, strain kgd1, hits give low values 0.987 | locus YIR030C, strain dcg1, hits give low values 0.982 | locus YJL092W, strain hpr5, hits give low values 0.998 | locus YJL095W, strain BCK1 (second series), hits give low values 0.999 | locus YJL095W, strain BCK1, hits give low values 1.06 and 1.02 | locus YJL115W, strain asf1, hits give low values 1.01 | locus YJL129C, strain trk1, hits give low values 1 | locus YJL134W, strain LCB3, hits give low values 0.994 | locus YJL154C, strain vps35, hits give low values 0.995 | locus YJL164C, strain tpk1, hits give low values 1 | locus YJL166W, strain qcr8, hits give low values 0.965 | locus YJL168C, strain set2, hits give low values 0.988 | locus YJL187C, strain SWE1 (second series), hits give low values 1.02 | locus YJR043C, strain POL32, hits give low values 0.987 | locus YJR066W, strain TOR1, hits give low values 0.921 | locus YJR075W, strain HOC1, hits give low values 1.08
